Several values for one entry are separate records, joined by “and”; a condition that tells them apart may be missing. Identical values can stand only once. Inconclusive results are not listed. Activity calls are given as the source filed them.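 How the source made its calls, unless noted: active means normalized viability below 100% at a tested concentration; inactive means the rest.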
How the values were obtained:
[1] = liver-stage malaria parasite growth inhibition, primary screen, cell-based, HepG2, luciferase luminescence, HepG2 viability (AID 624349; in the data active means parasite load remaining mostly below about 12%, no sharp cut-off; inactive means mostly above about 10%;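 further: 100% = mean of DMSO negative control wells on the same plate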); conditions: P. berghei liver stage in HepG2, luciferase luminescence, concentration not given here; parasite load remaining: stronger effect = lower value; viability: measured here: HepG2 viability without parasites
[2] = stimulators of nuclear beta-catenin in C2C12, primary screen, imaging, WNT3A-conditioned medium, mouse C2C12, NPC library (AID 1117326; in the data active means nuclear beta-catenin stimulation mostly above about 4.2%, no sharp cut-off; inactive means mostly below about 10%); conditions: stronger effect = higher value
[3] = stimulators of insulin release from INS-1E, primary screen, cell-based, 5 mM glucose, NPC library (AID 1117329;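 active means compound raises insulin release from rat beta cells at 5 mM glucose, no numeric limit stated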); conditions: rat INS-1E insulin secretion, at 10 µM, stronger effect = higher value
[4] = growth inhibition of GSK3B-pretreated HCT116 cells – cell-based, CellTiter-Glo, 0.2 to 20 µM (AID 1117336;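 active means compounds lowering colon cancer cell viability after pretreatment blocking the GSK3B kinase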); conditions: HCT116 viability after GSK3B inhibitor, at 20 µM, stronger effect = higher value
[5] = inhibition of endothelial tube formation, primary screen, imaging, VEGF stimulated, CD31 staining, tube area, NPC library (AID 1117340;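 active means compound that reduces growth-factor-driven endothelial tube area in a mixed cell culture, no cutoff stated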); conditions: VEGF-stimulated ADSC/ECFC co-culture, at 10 µM, stronger effect = higher value
[6] = glucagon-like peptide 1 release enhancers, primary assay, NCI-H716 cell line, NPC library (AID 1117341;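 active means compound raises GLP1 secretion from the human gut endocrine cells, with no numeric limit stated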); conditions: NCI-H716 cells, at 10 µM, stronger effect = higher value
[7] = HCT116 colon cancer cell growth inhibition, primary screen, CellTiter-Glo luminescence, NPC library (AID 1117342;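 active means compounds that lower survival of HCT116 colon cancer cells in the luminescence readout, no numeric limit stated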); conditions: at 20 µM (top of the series)
[8] = CellTiter-Glo luminescent readout of SW480 viability loss, NPC library primary (AID 1117343;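 active means compounds that lower viability of the colon cancer cells in the luminescence readout, with no numeric limit stated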); conditions: CellTiter-Glo luminescence; at 20 µM (top of the series) unless noted
[9] = decreased DLD-1 cellular survival, CellTiter-Glo luminescent readout, NPC compound collection, primary HTS (AID 1117346;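 active means compounds that lower survival of DLD-1 colon cancer cells in the luminescence readout, no cutoff given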); conditions: DLD-1 viability, CellTiter-Glo luminescence; at 20 µM (top of the series)
[10] = differential killing of epithelial or mesenchymal cells, primary screen, imaging, PC-3E GFP, TEM4-18 mCherry, co-culture (AID 1345086;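 active means compounds killing one labelled cell type while sparing the other, by normalised counts and ratio limits, not self-fluorescent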;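 on all read-outs here: cells exposed to compound for 72 h before imaging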;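 on red/green cell ratio (normalised): normalised mesenchymal count divided by normalised epithelial count so high means epithelial killing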); conditions: imaging cell counts, at 1 µM; for red/green cell ratio (normalised): actives lie on both sides, counts scaled to control wells, 1 = unselective
[11] = survival rescue of mitochondrial mutant cells in low glucose, primary screen, MELAS cybrids, Rieske KO mouse fibroblasts, CellTiter-Glo (AID 1508586;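 active means mean z-score across replicates of 1.96 or higher in either the MELAS or the Rieske mutant cell line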;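 further: z relative to plate mean and SD of compound and empty wells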)
[12] = target: NAD(+) hydrolase SARM1 (Homo sapiens) (UniProt Q6SZW1); test: SARM1 TIR NADase inhibitors, cell lysate, NAD-Glo luminescence (AID 1508614;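 active means compound whose remaining NAD level is above about 45 nM, limit read from the data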); conditions: SAM-TIR HEK293T lysate NADase, at 1 µM, stronger effect = higher value
[13] = viability rescue of complex I mutant cybrids, primary screen, cell-based, galactose medium, ATP luminescence (AID 1645843;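 active means z-score of at least 1.8 in each of two replicates, scored against plate mean and spread of sample wells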;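 further: positive z means more ATP and so rescue of galactose-driven cybrid death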); conditions: complex I mutant cybrid cells, 72 h, stronger effect = higher value
[14] = system: Aerobactin synthetase IucA (Klebsiella pneumoniae); test: IucA aerobactin synthetase inhibitors, biochemical, Tocris library, absorbance (AID 1345561; call rule not given here;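 further: 100% = enzyme without compound and 0% = no enzyme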); conditions: purified IucA enzyme assay, absorbance (OD) read-out; stronger effect = lower value;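 tested at 8 µM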
[15] = growth inhibition of DIPG glioma cells, dose response, cell-based, SU-DIPG-XVII, MIPE5.0, CellTiter-Glo, qHTS (AID 1347060; cut-off not given, nearly all actives have AC50 up to about 26 µM); conditions: SU-DIPG-XVII viability, CellTiter-Glo ATP luminescence
[16] = growth inhibition of DIPG glioma cells, dose response, cell-based, SU-DIPG-XIII, MIPE4.0, CellTiter-Glo, qHTS (AID 1347061; cut-off not given, nearly all actives have AC50 up to about 37 µM;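 further: cells exposed to compound for 48 hours before readout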); conditions: SU-DIPG-XIII viability, CellTiter-Glo ATP luminescence
[17] = growth inhibition of DIPG glioma cells, dose response, cell-based, JHH-DIPG-1, MIPE4.0, CellTiter-Glo, qHTS (AID 1347062; cut-off not given, nearly all actives have AC50 up to about 27 µM); conditions: JHH-DIPG-1 viability, CellTiter-Glo ATP luminescence
[18] = SU-DIPG-XXV glioma cell viability, MIPE5.0 library, qHTS (AID 1347068; cut-off not given, nearly all actives have IC50 up to about 30 µM)
[19] = sensitizers of A549 cells to miR-34 induction, primary screen, imaging, A549 dox-inducible miR-34, nuclei and caspase counts (AID 1347080;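 active means compounds whose cell count with miR-34 switched on is under 0.7 times the count with it off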); conditions: A549 miR-34 inducible, Hoechst nuclei count, 48 h
[20] = ovarian cancer cell viability with rucaparib, profiling panel, oncology-focused library, rucaparib conditional (AID 1508598); conditions: patient-derived ovarian cancer cells, CellTiter-Glo viability, 144 h, stronger effect = lower value
[21] = measured here: epithelial PC-3E GFP cell survival
[22] = measured here: mesenchymal TEM4-18 mCherry cell survival
[23] = stronger effect = lower value, cell number ratio, induced over uninduced
[24] = measured here: relative caspase fold change +Dox/-Dox
[25] = measured here: total cells with miR-34 induction, stronger effect = lower value
[26] = measured here: total cells without miR-34 induction

Chain of NAD(+) hydrolase SARM1 (Homo sapiens) (Q6SZW1 whole entry, looked up): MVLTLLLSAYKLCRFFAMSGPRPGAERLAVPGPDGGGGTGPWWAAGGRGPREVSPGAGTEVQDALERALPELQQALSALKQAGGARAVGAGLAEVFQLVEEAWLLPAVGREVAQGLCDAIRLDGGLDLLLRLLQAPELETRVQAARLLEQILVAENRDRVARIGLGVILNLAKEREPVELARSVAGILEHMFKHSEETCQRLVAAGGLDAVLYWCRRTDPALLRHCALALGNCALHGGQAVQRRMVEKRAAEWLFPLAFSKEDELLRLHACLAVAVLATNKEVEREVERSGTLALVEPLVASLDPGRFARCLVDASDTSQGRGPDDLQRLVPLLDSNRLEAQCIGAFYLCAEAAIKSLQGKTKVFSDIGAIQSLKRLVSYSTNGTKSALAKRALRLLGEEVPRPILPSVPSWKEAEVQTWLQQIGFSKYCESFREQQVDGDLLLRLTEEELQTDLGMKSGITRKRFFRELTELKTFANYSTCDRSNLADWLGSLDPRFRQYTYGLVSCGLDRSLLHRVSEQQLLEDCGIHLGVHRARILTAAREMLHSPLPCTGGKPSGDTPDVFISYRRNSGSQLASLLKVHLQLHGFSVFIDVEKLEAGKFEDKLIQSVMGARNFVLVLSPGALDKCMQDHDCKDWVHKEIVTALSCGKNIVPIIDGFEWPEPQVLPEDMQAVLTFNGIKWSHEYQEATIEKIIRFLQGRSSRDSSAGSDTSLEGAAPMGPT

C[N+](C)(C)CCCCCCCCCC[N+](C)(C)C
80.8% and 105% and 148%: viability [1]
inactive: parasite load remaining [1] 84.1% and 61.8% and 73.4% | nuclear beta-catenin stimulation ([2]; at 10 µM) -0.1% | insulin secretion stimulation [3] 1.7% | viability decrease [4] 17.6% | tube area decrease [5] -2.9% | GLP1 secretion stimulation [6] 0.7% | inhibition of viability [7] 2.9% | viability decrease (inhibition) [8] -8.7% | viability decrease (inhibition) [9] -0.3% | red/green cell ratio (normalised) [10] 0.87 | z-score ([11]; MELAS cybrid survival, CellTiter-Glo 48 h, stronger effect = higher value) -0.278 and -0.415 and 0.382 | remaining NAD [12] 10 nM | z-score [13] 0.27 and 0.14
-0.9%: nuclear beta-catenin stimulation ([2]; stimulation, at 2 µM)
0.99: normalised cell number [10, 22]
1.13: normalised cell number [10, 21]
-0.149 and -1.14 and 0.433: z-score ([11]; Rieske KO mouse fibroblast survival, CellTiter-Glo 72 h)

Nc1ncn([C@H]2C[C@H](O)[C@@H](CO)O2)c(=O)n1
8200: cell count [19, 25]
active: tube area decrease [5] 58.1% | viability decrease (inhibition) [8] 53.8% | viability ([20]; at 0.00488 µM, OCI-P5x cells, with rucaparib 20 µM, 100% = cells with rucaparib alone) 99.8% | viability ([20]; at 0.00488 µM, OCI-P5x cells, without rucaparib) 95.8% | viability ([20]; at 0.0195 µM, OCI-P5x cells, with rucaparib 20 µM, 100% = cells with rucaparib alone) 82.8% | viability ([20]; at 0.0195 µM, OCI-P5x cells, without rucaparib) 95.2% | viability ([20]; at 0.0781 µM, OCI-P5x cells, with rucaparib 20 µM, 100% = cells with rucaparib alone) 96.6% | viability ([20]; at 0.0781 µM, OCI-P5x cells, without rucaparib) 88.3% | viability ([20]; at 0.313 µM, OCI-C5x cells, with rucaparib 10 µM, 100% = cells with rucaparib alone) 85.8% | viability ([20]; at 0.313 µM, OCI-C5x cells, without rucaparib) 88.1% | viability ([20]; at 0.313 µM, OCI-P5x cells, with rucaparib 20 µM, 100% = cells with rucaparib alone) 84.8% | viability ([20]; at 0.313 µM, OCI-P5x cells, without rucaparib) 68.4% | viability ([20]; at 1.25 µM, OCI-C5x cells, with rucaparib 10 µM, 100% = cells with rucaparib alone) 80.4% | viability ([20]; at 1.25 µM, OCI-C5x cells, without rucaparib) 80% | viability ([20]; at 1.25 µM, OCI-P5x cells, with rucaparib 20 µM, 100% = cells with rucaparib alone) 68.8% | viability ([20]; at 1.25 µM, OCI-P5x cells, without rucaparib) 61.9% | viability ([20]; at 5 µM, OCI-C5x cells, with rucaparib 10 µM, 100% = cells with rucaparib alone) 49.1% | viability ([20]; at 5 µM, OCI-C5x cells, without rucaparib) 63.2% | viability ([20]; at 5 µM, OCI-P5x cells, with rucaparib 20 µM, 100% = cells with rucaparib alone) 57.9% | viability ([20]; at 5 µM, OCI-P5x cells, without rucaparib) 46.9%
inactive: nuclear beta-catenin stimulation ([2]; at 10 µM) 7.2% | insulin secretion stimulation [3] -1.2% | viability decrease [4] 33.4% | GLP1 secretion stimulation [6] 1.6% | inhibition of viability [7] 31.2% | viability decrease (inhibition) [9] 18.9% | remaining activity [14] 97% | outcome [15] | outcome [16] | outcome [17] | outcome [18] | fold change [19, 23] 0.823 | viability ([20]; at 0.000305 µM, OCI-C5x cells, with rucaparib 10 µM, 100% = cells with rucaparib alone) 122% | viability ([20]; at 0.000305 µM, OCI-C5x cells, without rucaparib) 112% | viability ([20]; at 0.000305 µM, OCI-P5x cells, with rucaparib 20 µM, 100% = cells with rucaparib alone) 104% | viability ([20]; at 0.000305 µM, OCI-P5x cells, without rucaparib) 112% | viability ([20]; at 0.00122 µM, OCI-C5x cells, with rucaparib 10 µM, 100% = cells with rucaparib alone) 111% | viability ([20]; at 0.00122 µM, OCI-C5x cells, without rucaparib) 107% | viability ([20]; at 0.00122 µM, OCI-P5x cells, with rucaparib 20 µM, 100% = cells with rucaparib alone) 111% | viability ([20]; at 0.00122 µM, OCI-P5x cells, without rucaparib) 103% | viability ([20]; at 0.00488 µM, OCI-C5x cells, with rucaparib 10 µM, 100% = cells with rucaparib alone) 113% | viability ([20]; at 0.00488 µM, OCI-C5x cells, without rucaparib) 112% | viability ([20]; at 0.0195 µM, OCI-C5x cells, with rucaparib 10 µM, 100% = cells with rucaparib alone) 103% | viability ([20]; at 0.0195 µM, OCI-C5x cells, without rucaparib) 108% | viability ([20]; at 0.0781 µM, OCI-C5x cells, with rucaparib 10 µM, 100% = cells with rucaparib alone) 101% | viability ([20]; at 0.0781 µM, OCI-C5x cells, without rucaparib) 107% | z-score [13] 0.69
4.5%: nuclear beta-catenin stimulation ([2]; stimulation, at 2 µM)
1.99: fold change [19, 24]
9960: cell count [19, 26]

O=C1OC2(c3ccc(O)cc3Oc3cc(O)ccc32)c2ccccc21
1.6: normalised cell number [10, 22]
3.4%: nuclear beta-catenin stimulation ([2]; stimulation, at 2 µM)
11200: cell count [19, 25]
5.09: fold change [19, 24]
1.11: normalised cell number [10, 21]
12500: cell count [19, 26]
inactive: parasite load remaining [1] 58.1% | nuclear beta-catenin stimulation ([2]; at 10 µM) -0.4% | insulin secretion stimulation [3] 3.7% | viability decrease [4] 6.1% | tube area decrease [5] 15.8% | GLP1 secretion stimulation [6] -2.3% | inhibition of viability [7] 9.8% | viability decrease (inhibition) [8] 16% | viability decrease (inhibition) [9] -11.6% | red/green cell ratio (normalised) [10] 1.43 | fold change [19, 23] 0.894 | remaining NAD [12] 10 nM
92.3%: viability [1]

— PubChem BioAssay
